Experimental data taken from PubChem BioAssay (NCI).
The panel holds about 79,000 compounds, 15% with a hit somewhere; the sample as a whole holds those more often. Values without a mark were called inactive. The source made the active and inactive calls. Rule as the data show it: active = growth inhibition above about 70%; inactive = the rest.

Legend:
[1] = NCI Yeast Anticancer Drug Screen. Data for the rad50 strain (AID 155);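 also: 0% = growth of vehicle-only cultures of the same strain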; details: S. cerevisiae rad50 strain growth inhibition, stronger effect = higher value
How it was run: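 Readout: growth inhibition relative to vehicle-treated cultures. Compound exposure was carried out in a genetically defined yeast strain deficient in DNA damage repair.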

[2] = NCI Yeast Anticancer Drug Screen. Data for the mec2-1 strain (AID 157); details: S. cerevisiae mec2-1 strain, stronger effect = higher value
How it was run: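 Growth inhibition is read against vehicle-treated controls after compound exposure of the mec2-1 yeast strain, which is defective in DNA damage repair or cell cycle control.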

[3] = NCI Yeast Anticancer Drug Screen. Data for the sgs1 mgt1 strain (AID 161);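 also: 0% = growth of cultures given vehicle only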; details: S. cerevisiae sgs1 mgt1 strain, stronger effect = higher value
How it was run: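 Compounds are added to genetically altered yeast, and growth is compared with cultures given vehicle alone to give percent inhibition.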

[4] = NCI Yeast Anticancer Drug Screen. Data for the cln2 rad14 strain (AID 165);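 also: 0% = growth equal to vehicle treated cultures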; details: S. cerevisiae cln2 rad14 strain, stronger effect = higher value
How it was run: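 Growth inhibition, relative to vehicle-treated controls, is the read-out. The test organism is a yeast strain with defined genetic alterations, cln2 rad14.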

[5] = NCI Yeast Anticancer Drug Screen. Data for the bub3 strain (AID 167); details: S. cerevisiae bub3 mutant strain, stronger effect = higher value
How it was run: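 Readout: yeast growth inhibition, expressed relative to vehicle-only wells. The test organism is a mutant strain from a panel with lesions in DNA repair or checkpoint genes.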

[6] = NCI Yeast Anticancer Drug Screen. Data for the mlh1 rad18 strain (AID 175); details: S. cerevisiae mlh1 rad18 strain growth inhibition, stronger effect = higher value
How it was run: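 Cells of a genetically altered yeast strain, deficient in DNA damage repair, were treated with compound. Their growth was then compared with that of vehicle-treated cultures to give inhibition.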

[7] = at 5.0 µM (retest, dose inferred, filed as 0.5)
[8] = at 50.0 µM (retest, dose inferred, filed as 5.0)

| Structure (SMILES) | growth inhibition [1, 7] | growth inhibition [1, 8] | growth inhibition ([1]; at 50.0 µM) | growth inhibition [2, 7] | growth inhibition [2, 8] | growth inhibition ([2]; at 50.0 µM) | growth inhibition [3, 7] | growth inhibition [3, 8] | growth inhibition ([3]; at 50.0 µM) | growth inhibition [4, 7] | growth inhibition [4, 8] | growth inhibition ([4]; at 50.0 µM) | growth inhibition [5, 7] | growth inhibition [5, 8] | growth inhibition ([5]; at 50.0 µM) | growth inhibition [6, 7] | growth inhibition [6, 8] | growth inhibition ([6]; at 50.0 µM) |
| --- | --- | --- | --- | --- | --- | --- | --- | --- | --- | --- | --- | --- | --- | --- | --- | --- | --- | --- |
| NC1=NCN(C2OC(COCc3ccccc3)C(OCc3ccccc3)C2OCc2ccccc2)C(=O)N1 (stereo not given) | 5% | 57% | 66.5% | 8% | 28% | 45.6% | 5% | 59% | 99.4% (active) | -7% | 58% | 80.2% (active) | -1% | 56% | 98% (active) | 1% | 86% (active) | 99% (active) |
| NCCNCCNCc1c2ccccc2c(CNCCNCCN)c2ccccc12 | 13% | 13% | 36.2% | -3% | -3% | 90.9% (active) | 0% | 0% | 90.9% (active) | 5% | 5% | 89.7% (active) | 7% | 7% | 43.8% | 17% | 17% | 90.8% (active) |
| COc1cc(OC)cc(C2SCC(=O)N2c2nncs2)c1 (stereo not given) | 2% | 2% | 20.2% | -5% | -3% | 97% (active) | 0% | 2% | 55.5% | -2% | 2% | 98.8% (active) | 1% | 13% | 98.6% (active) | 0% | 4% | 96.8% (active) |
| C/C(=N\NC(=S)NC12CC3CC(CC(C3)C1)C2)c1ccccn1 | 5% | 95% (active) | 97% (active) | 3% | 97% (active) | 97.9% (active) | 6% | 98% (active) | 98% (active) | -5% | 93% (active) | 94.7% (active) | 0% | 97% (active) | 97.1% (active) | -7% | 97% (active) | 97.3% (active) |
| COc1ccc(S)cc1 | 0% | 72% (active) | 78.9% (active) | 3% | 51% | 39.7% | 0% | 89% (active) | 94% (active) | -3% | 80% (active) | 69.5% | 0% | 62% | 76.5% (active) | 2% | 86% (active) | 83.8% (active) |
| CC1(C)CC[C@]2(C(=O)O)CC[C@]3(C)C(=CC[C@@H]4[C@@]5(C)C[C@H](O)[C@H](O)[C@@](C)(C(=O)O)[C@@H]5CC[C@]43C)[C@@H]2C1 | 100% (active) | 99% (active) | 91.2% (active) | 100% (active) | 100% (active) | 94.1% (active) | 99% (active) | 99% (active) | 92.7% (active) | 99% (active) | 99% (active) | 92% (active) | 99% (active) | 99% (active) | 92% (active) | 100% (active) | 100% (active) | 88.7% (active) |
| C=CCCCCCCCCC(=O)CCCCCCCCC=C | 0% | 2% | 7.6% | -2% | 3% | 9.2% | -2% | 0% | -3.35% | 6% | 3% | 58.8% | -1% | 4% | 14% | -4% | 1% | 5.75% |
| COc1ccc(CC/C(=N/O)c2ccccc2)cc1 | 0% | 92% (active) | 97% (active) | -3% | 97% (active) | 96.9% (active) | 8% | 94% (active) | 93.8% (active) | -10% | 74% (active) | 97% (active) | 1% | 90% (active) | 98% (active) | -9% | 96% (active) | 96.9% (active) |
| Nc1nc(N)c2nc(CNc3ccc(C(=O)NC(CCC(=O)O)C(=O)O)cc3)ccc2n1 (stereo not given) | -2% | -5% | 16.3% | -25% | 11% | 64.2% | 18% | 16% | 0.1% | 9% | 21% | -5.8% | 7% | 3% | -38.9% | -8% | 8% | -20.7% |
| CC1CCC2(CC1)OCC(C)O2 (stereo not given) | 4% | 1% | -19.9% | 16% | 5% | 5.45% | -2% | -12% | -24.4% | 26% | 15% | 19.8% | 27% | 34% | -0.9% | 7% | 1% | -8.8% |
